Data taken from PubChem BioAssay (EPA / NIEHS).
Activity calls are given as the source filed them. The calls were made as follows: active = hit-call score of the fitted dose curve at least 0.9, where 1 is the maximum; inactive = score below 0.9.

Legend:
[1] = read-out: Transforming growth factor beta 1 (TGFb1), TGFB1 (gene 7040); assay: BSK_KF3CT_TGFb1: BioMAP Diversity Plus: KF3CT Assay for Transforming growth factor beta 1 (TGFb1) Biomarker Activity (AID 2283072); settings: primary human keratinocytes with fibroblasts; actives raise or lower the signal
Summary of the method: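 Primary human skin cells (keratinocytes, foreskin fibroblasts) were co-cultured, exposed to test chemical and sampled at 24 h. TGF-b1 levels were measured by ELISA and fitted bidirectionally relative to DMSO.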

[2] = read-out: C-C motif chemokine 2 (Homo sapiens) (UniProt P13500); assay: BSK_KF3CT_MCP1: BioMAP Diversity Plus: KF3CT Assay for Monocyte Chemoattractant Protein 1 (MCP1/CCL2) Biomarker Activity (AID 2283073); settings: primary human keratinocytes with fibroblasts; actives raise or lower the signal
Summary of the method: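 Human keratinocyte–foreskin fibroblast co-culture; MCP-1 measured by ELISA 24 h after dosing. Bidirectional fit vs DMSO; cytotoxicity tracked by SRB total protein in parallel cultures.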

[3] = read-out: Matrix Metallopeptidase 9 (MMP9), MMP9 (gene 4318); assay: BSK_KF3CT_MMP9: BioMAP Diversity Plus: KF3CT Assay for Matrix Metallopeptidase 9 (MMP9) Biomarker Activity (AID 2283074); settings: primary human keratinocytes with fibroblasts; actives raise or lower the signal;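 as to AC50: MMP9 protein level quantified by ELISA in the co-culture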
Summary of the method: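 Human keratinocyte/foreskin fibroblast co-culture; compound added; 24 h; MMP-9 by ELISA; bidirectional fit vs DMSO baseline.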

[4] = read-out: urokinase plasminogen activator (uPA), PLAU (gene 5328); assay: BSK_KF3CT_uPA: BioMAP Diversity Plus: KF3CT Assay for urokinase plasminogen activator (uPA) Biomarker Activity (AID 2283075); settings: primary human keratinocytes with fibroblasts; actives raise or lower the signal
Summary of the method: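 ELISA readout of uPA, analyzed for signal gain or loss relative to DMSO, from a human primary keratinocyte–foreskin fibroblast co-culture measured 24 h after chemical treatment.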

CD40, CD40 (gene 958) [5] = assay: BSK_LPS_CD40: BioMAP Diversity Plus: LPS Assay for CD40 Biomarker Activity (AID 2283076); settings: primary human HUVEC with PBMC; actives raise or lower the signal
Summary of the method: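 HUVEC plus PBMC co-culture stimulated with LPS; CD40 quantified by ELISA 24 h after compound dosing. Fitting was bidirectional relative to DMSO. SRB staining of parallel cultures flagged overt cytotoxicity.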

[6] = read-out: E-selectin (Homo sapiens) (UniProt P16581); assay: BSK_LPS_Eselectin: BioMAP Diversity Plus: LPS Assay for Eselectin Biomarker Activity (AID 2283077); settings: primary human HUVEC with PBMC; actives raise or lower the signal
Summary of the method: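 Human umbilical vein endothelial cells co-cultured with PBMC under LPS stimulation; cell-surface E-selectin measured by ELISA 24 h after dosing. Change in either direction versus DMSO, with SRB total-protein staining in parallel cultures for cytotoxicity.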

[7] = read-out: Interleukin-8 (IL8), CXCL8 (gene 3576); assay: BSK_LPS_IL8: BioMAP Diversity Plus: LPS Assay for Interleukin-8 (IL8) Biomarker Activity (AID 2283078); settings: primary human HUVEC with PBMC; actives raise or lower the signal
Summary of the method: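 Human umbilical vein endothelial cells co-cultured with PBMC, LPS-stimulated, exposed to compound for 24 h. IL-8 quantified by ELISA; fitted in both directions against DMSO, with SRB total-protein staining of parallel cultures for cytotoxicity.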

[8] = BSK_LPS_SRB: Viability Assessment in the BioMAP Diversity Plus: LPS Assay (AID 2283079); settings: primary human HUVEC with PBMC;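 also: total protein by sulforhodamine B absorbance as a cytotoxicity measure; measured one day after compound addition; fitted in both directions against DMSO so loss or gain of signal counts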
Summary of the method: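 Co-culture of human umbilical vein endothelial cells and PBMC, read 24 h after dosing. Total protein by 0.1% SRB staining after 10% TCA fixation, absorbance at 560 nm; bidirectional fit against DMSO.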

[9] = read-out: Interleukin-1 alpha (IL1a), IL1A (gene 3552); assay: BSK_LPS_IL1a: BioMAP Diversity Plus: LPS Assay for Interleukin-1 alpha (IL1a) Biomarker Activity (AID 2283080); settings: primary human HUVEC with PBMC; actives raise or lower the signal
Summary of the method: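 Human umbilical vein endothelial cells co-cultured with PBMC and stimulated with LPS; IL-1a measured by ELISA 24 h after dosing. Bidirectional fitting against DMSO; cytotoxicity checked by SRB staining in parallel cultures.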

[10] = read-out: Monocyte Chemoattractant Protein-1 (MCP1), CCL2 (gene 6347); assay: BSK_LPS_MCP1: BioMAP Diversity Plus: LPS Assay for Monocyte Chemoattractant Protein-1 (MCP1) Biomarker Activity (AID 2283081); settings: primary human HUVEC with PBMC; actives raise or lower the signal;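 as to AC50: secreted MCP-1 protein quantified by ELISA in culture supernatant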
Summary of the method: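 Human umbilical vein endothelial cells co-cultured with PBMC, LPS-stimulated; secreted MCP-1 measured by ELISA 24 h after compound addition. Bidirectional curve fitting against DMSO baseline; SRB total-protein staining in parallel cultures for cytotoxicity.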

[11] = BSK_LPS_PGE2: BioMAP Diversity Plus: LPS Assay for Prostaglandin E2 (PGE2) Biomarker Activity (AID 2283082); settings: primary human HUVEC with PBMC; actives raise or lower the signal;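 as to AC50: secreted prostaglandin E2 measured by ELISA in LPS-stimulated co-culture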
Summary of the method: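 LPS-activated HUVEC/PBMC co-culture; cmpd dosed, 24 h; PGE2 by ELISA; bidirectional fit vs DMSO; SRB (0.1%, TCA-fixed, 560 nm) in parallel plates for overt cytotox.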

[12] = read-out: Macrophage colony-stimulating factor (MCSF), CSF1 (gene 1435); assay: BSK_LPS_MCSF: BioMAP Diversity Plus: LPS Assay for Macrophage colony-stimulating factor (MCSF) Biomarker Activity (AID 2283083); settings: primary human HUVEC with PBMC; actives raise or lower the signal
Summary of the method: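 HUVEC–PBMC co-culture, M-CSF measured by ELISA 24 h after chemical dosing. Fitted in both directions relative to DMSO as negative control; overt cytotoxicity assessed by SRB total-protein staining in parallel cultures.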

[13] = read-out: Tissue Factor, F3 (gene 2152); assay: BSK_LPS_TissueFactor: BioMAP Diversity Plus: LPS Assay for Tissue Factor Biomarker Activity (AID 2283084); settings: primary human HUVEC with PBMC; actives raise or lower the signal
Summary of the method: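 Human umbilical vein endothelial cells co-cultured with PBMC were dosed with compound. Cell-surface CD142 was measured by ELISA 24 h later. Activity was fitted bidirectionally against DMSO, with SRB total-protein staining in parallel cultures for cytotoxicity.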

[14] = read-out: Tumor necrosis factor (Homo sapiens) (UniProt P01375); assay: BSK_LPS_TNFa: BioMAP Diversity Plus: LPS Assay for Tumour Necrosis Factor alpha (TNFa) Biomarker Activity (AID 2283085); settings: primary human HUVEC with PBMC; actives raise or lower the signal
Summary of the method: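 Read-out is ELISA of TNFa in primary human endothelial cell–PBMC co-cultures at 24 h after compound. Activity in either direction was fitted against DMSO.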

[15] = read-out: Vascular cell adhesion molecule 1 (VCAM1), VCAM1 (gene 7412); assay: BSK_LPS_VCAM1: BioMAP Diversity Plus: LPS Assay for Vascular cell adhesion molecule 1 (VCAM1) Biomarker Activity (AID 2283086); settings: primary human HUVEC with PBMC; actives raise or lower the signal
Summary of the method: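 HUVEC + PBMC co-culture, LPS system; compound 24 h; VCAM-1 by ELISA; bidirectional fit vs DMSO control; parallel SRB (0.1%, TCA-fixed, 560 nm) for cytotoxicity.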

CD38, CD38 (gene 952) = assay: BSK_SAg_CD38: BioMAP Diversity Plus: SAg Assay for CD38 Biomarker Activity (AID 2283087); settings: primary human HUVEC with PBMC; actives raise or lower the signal
Summary of the method: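 Human HUVEC plus PBMC co-culture stimulated with superantigen; CD38 measured by ELISA 24 h after chemical dosing. Fluorescence read-out, bidirectional fit against DMSO; cytotoxicity tracked in parallel by SRB and Alamar Blue.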

CD40, CD40 (gene 958) [16] = assay: BSK_SAg_CD40: BioMAP Diversity Plus: SAg Assay for CD40 Biomarker Activity (AID 2283088); settings: primary human HUVEC with PBMC; actives raise or lower the signal
Summary of the method: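 HUVEC plus PBMC co-culture, superantigen-activated, with CD40 read by ELISA 24 h after dosing. Curves fitted in both directions against DMSO. Overt cytotoxicity checked by parallel SRB total-protein staining.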

CD69, CD69 (gene 969) = assay: BSK_SAg_CD69: BioMAP Diversity Plus: SAg Assay for CD69 Biomarker Activity (AID 2283089); settings: primary human HUVEC with PBMC; actives raise or lower the signal;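 as to AC50: cell surface CD69 protein quantified by ELISA with fluorescence detection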
Summary of the method: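 HUVEC co-cultured with PBMC were dosed with chemical, and CD69 was measured by ELISA with fluorescence read-out 24 h later. Bidirectional curve fitting used DMSO as negative control and activity baseline.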

[17] = read-out: Monocyte Chemoattractant Protein-1 (MCP1), CCL2 (gene 6347); assay: BSK_SAg_MCP1: BioMAP Diversity Plus: SAg Assay for Monocyte Chemoattractant Protein-1 (MCP1) Biomarker Activity (AID 2283090); settings: primary human HUVEC with PBMC; actives raise or lower the signal
Summary of the method: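 MCP-1 levels in the endothelial–PBMC SAg co-culture were quantified by ELISA at 24 h post-dosing; both increases and decreases versus DMSO scored. Cytotoxicity monitored by SRB total protein in parallel cultures.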

[18] = read-out: E-selectin (Homo sapiens) (UniProt P16581); assay: BSK_SAg_Eselectin: BioMAP Diversity Plus: SAg Assay for Eselectin Biomarker Activity (AID 2283091); settings: primary human HUVEC with PBMC; actives raise or lower the signal
Summary of the method: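 Human umbilical vein endothelial cells co-cultured with peripheral blood mononuclear cells, SAg system. E-selectin is measured by ELISA 24 h after dosing and fitted bidirectionally against DMSO. Cytotoxicity is checked by SRB staining of parallel cultures.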

Measured: AC50

Tumor necrosis factor (Homo sapiens), sequence (P01375 whole entry, looked up): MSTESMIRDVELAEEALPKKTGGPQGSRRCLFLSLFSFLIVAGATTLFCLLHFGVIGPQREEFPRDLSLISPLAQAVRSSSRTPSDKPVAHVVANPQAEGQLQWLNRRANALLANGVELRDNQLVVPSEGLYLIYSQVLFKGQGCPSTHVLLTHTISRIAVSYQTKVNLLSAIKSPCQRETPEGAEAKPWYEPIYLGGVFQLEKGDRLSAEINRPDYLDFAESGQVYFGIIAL
E-selectin (Homo sapiens), sequence (P16581 whole entry, looked up): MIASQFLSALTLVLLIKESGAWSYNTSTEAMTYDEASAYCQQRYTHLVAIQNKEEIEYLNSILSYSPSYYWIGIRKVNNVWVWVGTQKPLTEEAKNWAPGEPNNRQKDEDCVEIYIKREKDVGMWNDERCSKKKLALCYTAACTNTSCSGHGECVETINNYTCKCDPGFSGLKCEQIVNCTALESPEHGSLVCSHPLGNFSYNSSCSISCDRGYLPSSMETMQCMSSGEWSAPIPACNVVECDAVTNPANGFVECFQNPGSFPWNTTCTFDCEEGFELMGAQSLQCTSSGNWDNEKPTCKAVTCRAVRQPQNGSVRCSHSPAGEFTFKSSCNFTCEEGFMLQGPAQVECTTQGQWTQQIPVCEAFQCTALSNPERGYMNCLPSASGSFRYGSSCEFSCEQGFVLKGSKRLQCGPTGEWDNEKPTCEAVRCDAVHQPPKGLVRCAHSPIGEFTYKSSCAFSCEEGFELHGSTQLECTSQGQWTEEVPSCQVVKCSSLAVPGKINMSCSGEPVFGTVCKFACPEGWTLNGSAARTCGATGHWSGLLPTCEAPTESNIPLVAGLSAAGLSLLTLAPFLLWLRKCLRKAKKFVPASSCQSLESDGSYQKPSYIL

Oc1ccc(O)cc1
inactive: [1] | [2] | [4] | CD40, CD40 (gene 958) [5] | [8] | [13] | [17]
active: [3] 20 µM | [6] 26.2 µM | [7] 30.7 µM | [9] 8.51 µM | [10] 25.8 µM | [11] 30 µM | [12] 9.78 µM | [14] 28.9 µM | [15] 20 µM | CD38, CD38 (gene 952) 36.5 µM | CD40, CD40 (gene 958) [16] 11.4 µM | CD69, CD69 (gene 969) 20 µM | [18] 23.9 µM

CC(C)(O)c1ccc(CNC(=O)c2cccnc2Oc2ccc(F)cc2)cc1
active: [14] 0.598 µM | CD38, CD38 (gene 952) 1.19 µM | [17] 1.16 µM | [18] 0.737 µM
inactive: all other assays above

CCCCCCC(CCCCCCCCCCC(=O)OCC(COC(C)=O)OC(C)=O)OC(C)=O (stereo not given)
inactive: all assays above
